# Assay results reported in PubChem BioAssay (NCI).
# Compounds without any hit were thinned out: in the full panel of roughly 79,000, 15% have a hit. Values without a mark were called inactive. Active and inactive are the calls of the source. Rule as the data show it: active = growth inhibition above about 70%; inactive = the rest. *1 amine or outer side, *2 acyl side, *3 side chain or, on linkers, in order; H or OH if unused. Where a SMILES comes first, the peptide text is derived from it. Bridges are numbered along the chain shown (N, C = ends). Roman numbers before positions name the chains, in order. [ ]: non-standard residue; d: D form. The star is where a group is joined. ξ: configuration not given here. Actinocin(1to9) = Cc1c2oc3c(C)ccc(C(=O)[*:2])c3nc-2c(C(=O)[*:1])c(N)c1=O; ξPhe(4-NO2) = NC(Cc1ccc([N+](=O)[O-])cc1)C(=O)O; NMeY = CN[CH](Cc1ccc(O)cc1)C(=O)O; Boc = CC(C)(C)OC(=O)*; OBn = c1ccc(CO*)cc1; Sar = CNCC(=O)O
# Experiments:
# [1] = NCI Yeast Anticancer Drug Screen. Data for the rad50 strain (AID 155);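 also: 0% = growth of vehicle-only cultures of the same strain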; conditions: S. cerevisiae rad50 strain growth inhibition; at 50.0 µM; hits give high values
# Procedure, shortened: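 A DNA repair-deficient yeast mutant serves as the test organism; compound-induced growth inhibition is calculated against vehicle-treated cells.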
# [2] = NCI Yeast Anticancer Drug Screen. Data for the mec2-1 strain (AID 157); conditions: S. cerevisiae mec2-1 strain, at 50.0 µM, hits give high values
# Procedure, shortened: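 Using mec2-1 yeast: add compound, measure growth, express inhibition versus vehicle-treated cultures.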
# [3] = NCI Yeast Anticancer Drug Screen. Data for the sgs1 mgt1 strain (AID 161);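 also: 0% = growth of cultures given vehicle only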; conditions: S. cerevisiae sgs1 mgt1 strain, at 50.0 µM, hits give high values
# Procedure, shortened: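 Growth of a repair-deficient yeast mutant was monitored after compound treatment and expressed as inhibition relative to vehicle-treated cultures.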
# [4] = NCI Yeast Anticancer Drug Screen. Data for the cln2 rad14 strain (AID 165);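 also: 0% = growth equal to vehicle treated cultures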; conditions: S. cerevisiae cln2 rad14 strain, at 50.0 µM, hits give high values
# Procedure, shortened: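 Yeast strain cln2 rad14, bearing defects in cell cycle control and DNA repair, serves as the test system; values reflect growth inhibition compared with vehicle.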
# [5] = NCI Yeast Anticancer Drug Screen. Data for the bub3 strain (AID 167); conditions: S. cerevisiae bub3 mutant strain, at 50.0 µM, hits give high values
# Procedure, shortened: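 Inhibition values come from growth of compound-treated mutant yeast normalised to vehicle-treated controls.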
# [6] = NCI Yeast Anticancer Drug Screen. Data for the mlh1 rad18 strain (AID 175); conditions: S. cerevisiae mlh1 rad18 strain growth inhibition; at 50.0 µM; hits give high values
# Procedure, shortened: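 Steps: expose repair-defective yeast to compound; measure growth; express inhibition against vehicle-treated controls.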
SMILES,growth inhibition [1],growth inhibition [2],growth inhibition [3],growth inhibition [4],growth inhibition [5],growth inhibition [6]
"COc1ccc(CC2C(=O)OC(C)C(NC(=O)c3c4nc5c(C(=O)NC6C(=O)NC(C(C)C)C(=O)N7CCCC7C(=O)N(C)CC(=O)N(C)C(Cc7ccc(OC)cc7)C(=O)OC6C)ccc(C)c5oc-4c(C)c(=O)c3N)C(=O)NC(C(C)C)C(=O)N3CCCC3C(=O)N(C)CC(=O)N2C)cc1 (centres undefined) (I: TVP[Sar][NMeY](Me) / II: TVP[Sar][NMeY](Me); ester I:1-I:C, II:1-II:C; linker I:N-II:N via Actinocin(1to9); configuration not given here)",-3%,-3.65%,-26.1%,8.5%,-25.8%,-24.7%
CC[C@]1(O)C(=O)OCc2c1cc1n(c2=O)Cc2cc3c(N)cccc3nc2-1,16.1%,14%,9.75%,-0.25%,14.2%,45%
COc1ccc(OC)c(/C=C/c2cnnc3ccccc23)c1,12.6%,12.8%,19.2%,-2.95%,6.75%,32%
O=C1c2ccccc2C(=O)C1(c1ccccn1)[N+](=O)[O-],5.55%,1.45%,-0.2%,2%,13.6%,3.95%
CCOC(=O)Cn1c(C(F)(F)F)nc2nc(Cl)c(Cl)nc21,-0.6%,-22.9%,-33.5%,-94.9%,-19.9%,-17.1%
O=c1[nH]c(=O)n(C2OC(CO)C(O)C2O)cc1OCCCc1ccccc1 (centres undefined),-23.1%,-1.8%,16.4%,31.2%,-5.45%,8.75%
CCOC(=O)CC1CN(C(=O)c2ccccc2)CCC12OCCO2 (centres undefined),-3.4%,-4.3%,-4%,-5.05%,-2.35%,-5.3%
COc1ccc2nc(-c3ccccc3)cc(N=[N+]=[N-])c2c1,1.9%,-0.85%,-12.7%,-5.35%,-23.1%,-12%
COC(=O)c1nc(N)nc(C(=O)OC)c1C(=O)c1ccco1,3.95%,-4.25%,30.3%,-3.7%,1.55%,26.5%
C(=N/N=C(/C(=N/N=C/c1ccccc1)c1ccccc1)c1ccccc1)\c1ccccc1,26.6%,5%,33.3%,8.4%,11.9%,5.45%
CCOC(=O)C(C)F (centres undefined),6.1%,-26.1%,1.55%,-1.15%,-8.45%,3.75%
CC(=O)NC(CCCNC(=O)OCc1ccccc1)C(=O)NCc1ccccc1 (centres undefined),-9.1%,-20.9%,-30%,-1.35%,-16.9%,-36%
N#C/C(=C/NC(=S)Nc1ccc(S(N)(=O)=O)cc1)C(N)=O,-44.8%,-89%,-26.4%,-10.8%,-20.4%,-24.1%
CC(C)C(C)(C)C(N)=O,-4.5%,-0.95%,-9.1%,13.9%,19.6%,0.95%
CCCC[Si](C)(C)CCCC,-6.35%,-5.95%,-24.9%,-11.2%,-2.1%,-5.3%
CCc1nnc(CC)n1N,46.2%,-7.05%,41.8%,-10.6%,16.4%,38.2%
Cc1ccc(CSCc2c(CSCc3ccc(C)cc3)c(CSCc3ccc(C)cc3)c(CSCc3ccc(C)cc3)c(CSCc3ccc(C)cc3)c2CSCc2ccc(C)cc2)cc1,-6%,0.9%,5.8%,29.8%,1.75%,6.85%
Cc1cc(NS(=O)(=O)c2ccc(NC(NC(=O)C(C(F)(F)F)C(F)(F)F)(C(F)(F)F)C(F)(F)F)cc2)no1,1.4%,-18.1%,-24.9%,-8.4%,10.6%,0.55%
Cc1cccc(C(=O)c2ccc(C)cc2C)c1,17.1%,6.65%,-7.55%,6.75%,-0.7%,5.4%
NC(CCCNCc1ccccc1)C(=O)O (centres undefined),31.9%,6.85%,1.65%,12.3%,36.9%,16.3%

SMILES,growth inhibition [1],growth inhibition [2],growth inhibition [3],growth inhibition [4],growth inhibition [5],growth inhibition [6]
CCOC(=O)C(=O)Nc1ccccc1C(C)C,12.4%,6.05%,0.2%,-7.15%,-9%,6.35%
C(=N\c1oc(-c2ccccc2)nc1SCc1ccccc1)/c1ccccc1,2.75%,11.2%,23.1%,-19.8%,7.3%,25.9%
CC1(C)C(=NNC(=O)C[N+](C)(C)C)C(C)(C)C1=NNC(=O)C[N+](C)(C)C,-0.4%,-11.9%,-32.9%,-46.4%,-0.15%,-13.5%
O=C1C2CCOC2N=C2CCCN12 (centres undefined),-1.85%,5.55%,-3.55%,1.65%,-5.3%,-11.1%
CC1(C)OC(=O)N=C1c1ccc(Br)cc1,1.4%,-25.6%,-21.1%,21.8%,-22%,15.3%
CC(=O)OCC1OC(n2c(=S)n(-c3ccc([N+](=O)[O-])cc3)c(=O)c3ccccc32)C(OC(C)=O)C(OC(C)=O)C1OC(C)=O (centres undefined),-6.3%,19.1%,-9.55%,19%,11.8%,9.1%
CCOC(=O)c1ncn2c1[nH]c(=O)c1ccccc12,-6.95%,-16.6%,-8.9%,1.2%,-9.5%,-10.6%
CCC[N+]1=C/c2ccccc2OC(=O)/C=C\1[O-],-36.9%,-11.3%,-14.1%,-8.95%,5.8%,-1.1%
CC(C)(C)OC(=O)NC(Cc1ccc([N+](=O)[O-])cc1)C(=O)NCC(=O)OCc1ccccc1 (centres undefined) (Boc-[ξPhe(4-NO2)]-Gly-OBn),-17.4%,8.45%,7.05%,32.5%,-5.5%,-9%
O=C(Nc1ccc(Nc2ccc(NC(=O)c3ccccc3)c3c2C(=O)c2ccccc2C3=O)c2c1C(=O)c1ccccc1C2=O)c1ccccc1,6.8%,-15.6%,6.05%,6.1%,-1.95%,-9.1%
CC1OC(OC23C(=O)CC(C)(O)CC2(O)C=CC2=C3C(=O)c3ccc(C4CC(OC5CCC(OC6CC(O)C(O)C(C)O6)C(C)O5)C(O)C(C)O4)c(O)c3C2=O)CCC1O (centres undefined),1.4%,-7.95%,5.75%,-0.5%,-0.25%,18.1%
CC(C)SC(C)(NC(=O)C1C(C)(C)CCC1(C)C)C(=O)O (centres undefined),-52.6%,1.45%,-24.6%,1.5%,5.45%,-49.5%
COc1ccc([B-]23OCC[N+]2(CNC(=O)c2ccccc2O)CCO3)cc1 (centres undefined),27.4%,2.7%,13.9%,14.9%,7.3%,17.6%
CC(=S)NNC(=O)c1ccncc1,-14.1%,6.05%,-8.2%,-1.15%,-20.1%,-14.9%
Cc1ccc(C)c(NC(=O)Oc2ccc(Br)cc2Br)c1,11.4%,5.9%,3.4%,-28.1%,-1%,18.1%
OCC(O)CNc1ncnc2ccccc12 (centres undefined),-1.65%,-11.8%,3.4%,-26.4%,1.7%,10.2%
c1ccc2c(c1)ccc1ccc3ocnc3c12,6.45%,-0.95%,-3.15%,-6.6%,9.15%,10%
Cc1c2ccccc2c(CN(C)CC(=O)NCC(=O)NCC(=O)O)c2ccccc12,97.5% (active),97.7% (active),97.5% (active),97.5% (active),98.2% (active),98.5% (active)
COc1ccc(Cc2c3cc(OC)c(OC)cc3cc[n+]2C)cc1,-0.05%,-28.4%,-17.9%,-2.45%,-10.8%,-6.15%
